The panel holds about 83,000 compounds, 20% with a hit somewhere; the sample as a whole holds those more often.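 How to read the values: 0–100, growth inhibition (40 = 60% inhibited); 0, no net growth; -100 to 0, cell death (-40 = 40% of starting cells died; -100 = all dead).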 Unmarked numbers belong to inactive results. The source made the active and inactive calls. Rule for the calls: active = growth percent below 10; inactive = the rest.
What follows are compounds tested on MDA-MB-468 breast (assay: NCI-60 one-dose screen, 48 h (100 = growth as untreated, 0 = no growth, -100 = all killed)). Details: 10 µM unless noted.

Row | Structure (SMILES) | growth
1 | COc1ccc(NC(=O)c2sc3nc4c(cc3c2N)C(O)CCC4)cc1 (stereo unspecified) | 92.2%
2 | CCOC(=O)c1cc(C)n(-c2ccc(C(=O)O)cc2)c1C | 65.5%
3 | Clc1nc2ccccc2cc1Cn1nnc(Cc2ccccc2)n1 | 11.1%
4 | O=C(CCl)Oc1ccc(OC(=O)CCl)cc1 | 78.4%
5 | C#CC[C@@H]1C[C@]2(C)[C@H]3CC=C4[C@H]5[C@@H](C)[C@H](C)CC[C@]5(C(=O)NCCCN5CCN(CCCN)CC5)CC[C@@]4(C)[C@]3(C)CC[C@H]2C(C)(C)[C@H]1OC(C)=O | -72.9% (active)
6 | COc1ccc2[nH]cc(-c3csc4nc(-c5ccccc5)cn34)c2c1 | 21.2%
7 | COc1ccc(OCC(CO)N2CCN(c3ccccc3)CC2)cc1 (stereo unspecified) | 99.6%
8 | Clc1cccc(Cc2cn3cc(-c4ccccc4)nc3s2)c1 | 44.3%
9 | CCn1cc(C2NC(=O)c3cc(F)ccc3N2)c2cccc(Cl)c21 (stereo unspecified) | 7.04% (active)
10 | CC(=O)c1sc(-c2ccc(F)cc2)cc1O | 111%
11 | COc1ccc(-c2nc3ccccn3c2-c2nnc(-c3cc(OC)c(OC)c(OC)c3)o2)cc1 | 44.3%

Reference: PubChem BioAssay (NCI)
